Screening results (PubChem)
RE007 growth inh = less growth of the S. pombe RE007 Vpr strain; S. pombe RE007 Vpr strain, BacTiter-Glo ATP luminescence, 24 h; Potency, µM (series often up to 92.2 µM), without a hit: top-dose activity change, negative = less growth, hits mostly inhibitors; 0.21% of 360,000 active; active = well fitted falling curve with a large enough effect; inconclusive = small, poorly fitted or top-dose-only effect; inactive = no such curve, though single readings can be large or run the other way; also: potency is read from the fitted curve at half-maximal effect; % is scaled to controls: 0 for no effect and ±100 for the full control effect; nearly all actives have a fitted effect of over 50% in size
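Fission yeast strain RE007, carrying one chromosomally integrated HIV-1 vpr copy, was seeded at OD 0.01 in PMG+AL medium with 23 nL pinned compound. After 24 h at 30 °C and 99% humidity, viability was read by BacTiter-Glo luminescence.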
Tb PYK inh = blocks Trypanosoma brucei pyruvate kinase; AID 624173; 0.12% of 410,000 active; Q57TT1; TbPYK enzyme, Kinase-Glo Plus ATP luminescence, 45 min; Potency, µM (titrated, usually from 76.8 µM), for inactives: at the top dose activity, negative = inhibition, most hits filed as inhibitors; also: potency is read from the fitted curve at half-maximal effect; % is scaled to controls: 0 for no effect and ±100 for the full control effect; nearly all actives have a fitted effect of over 50% in size
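Activity of T. brucei pyruvate kinase was followed by Kinase-Glo Plus luminescence after the enzyme reacted 45 min at room temperature with 130 uM ADP (final) and substrate. Test compounds were added before ADP at multiple concentrations.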
SARS PLpro yeast-1 = SARS-CoV PLP inhibition in yeast. S. cerevisiae expressing SARS-CoV PLpro, growth rescue. Potency, µM (titrated, usually from 32.9 µM), for inactives: at the top dose activity, positive = growth rescue, usual class: activators. 0.19% of 330,000 active. AID 485353; calls by dose curve; also: potency is read from the fitted curve at half-maximal effect; 0% is about no effect; nearly all actives have a fitted effect of over 55% in size
LmPK inhibitor = LmPK (Leishmania mexicana) enzyme inhibition; Q27686; purified LmPK, Kinase-Glo ATP luminescence, 1 h; Potency, µM (top dose mostly 57.5 µM), for inactives: top-dose activity change, negative = inhibition, actives largely listed as inhibitors; 0.37% of 290,000 active; AID 1721; also: potency is read from the fitted curve at half-maximal effect; % is scaled to controls: 0 for no effect and ±100 for the full control effect
Target sequence (Q27686 whole entry, looked up): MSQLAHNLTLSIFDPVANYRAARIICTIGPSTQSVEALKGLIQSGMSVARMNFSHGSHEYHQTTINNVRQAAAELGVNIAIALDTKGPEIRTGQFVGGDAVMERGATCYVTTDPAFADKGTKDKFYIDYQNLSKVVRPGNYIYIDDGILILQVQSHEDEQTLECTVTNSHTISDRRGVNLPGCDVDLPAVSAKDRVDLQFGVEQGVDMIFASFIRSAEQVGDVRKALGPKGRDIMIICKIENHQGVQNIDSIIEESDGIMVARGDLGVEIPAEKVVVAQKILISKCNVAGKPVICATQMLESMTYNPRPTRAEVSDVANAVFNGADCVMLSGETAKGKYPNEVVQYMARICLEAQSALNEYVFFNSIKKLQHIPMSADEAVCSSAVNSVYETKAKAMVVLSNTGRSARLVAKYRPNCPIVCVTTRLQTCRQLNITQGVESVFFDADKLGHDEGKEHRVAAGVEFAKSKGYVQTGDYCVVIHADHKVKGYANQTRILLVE
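Screened at intermediate enzyme activity to detect both inhibitors and activators: LmPK at 0.1 nM, with a 0.5 nM enzyme column as activation reference. PEP 0.5 mM, ADP 0.1 mM; ATP detected by luminescence after 1 h.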
Giardia FBPA inh = Giardia lamblia aldolase inhibition; A8B2U2; purified Giardia FBPA; Potency, µM (doses to about 59.6 µM), without a hit: at the top dose activity, negative = inhibition, hits mostly inhibitors; 0.71% of 290,000 active; also: potency is read from the fitted curve at half-maximal effect; % is scaled to controls: 0 for no effect and ±100 for the full control effect; nearly all actives have a fitted effect of over 55% in size
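Giardia FBPA (40 nM reagent) was preincubated 10 min at RT with compound (up to 57.5 uM final), then substrate plus GAPDH/TPI/NAD/arsenate coupling system with diaphorase/resazurin was added; resorufin fluorescence (525/598 nm) was read after 20 min.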
SARS PLpro yeast-2 = Validates SARS-CoV PLpro inhibitor hits in yeast; shares compounds with SARS PLpro yeast-1; yeast expressing SARS-CoV PLpro, growth phenotype rescue; calls only; 19% of 1,000 active; AID 652038; call rule not given here
* hit, by the source's call; i = inactive; u = inconclusive; x = not tested or not shown; + = active, no number; [ ] = remark or other dose. Only some compounds are listed: those with a hit (about 1.1% of all), similar ones and a draw of the others. Unless noted, calls follow the shape of the dose curve; as a rule, active = well fitted curve in the direction sought with a large enough effect; inconclusive = small, poorly fitted or top-dose-only effect, or another doubt; inactive = no such curve, though single readings can be large; an effect the other way counts as inactive or inconclusive.

SMILES	RE007 growth inh	Tb PYK inh	SARS PLpro yeast-1	LmPK inhibitor	Giardia FBPA inh	SARS PLpro yeast-2
Cn1cccc1/C=N/NC(N)=S	12.1%	-5.3%	10µM*	-3.1%	u	+
COc1ccccc1Nc1nnc(SCc2nnc(-c3cc(OC)c(OC)c(OC)c3)o2)s1	-7.8%	-19.8%	-10.3%	1.0%	0.9%	x
CCN(CC)c1ccc(/C=N/NC(=O)Cc2cccs2)c(O)c1	3.0%	-4.9%	5.01µM*	0.2%	-13.8%	i
COc1ccc(C(=O)CC2(O)C(=O)N(CCc3ccccc3)c3ccc(Br)cc32)cc1OC (stereo unspecified)	x	4.3%	x	x	x	x
N/C(=N\OC(=O)c1ccc2c(c1)OCO2)c1ccc(Cl)cc1	u	-6.3%	-9.2%	-24.5%	-4.6%	x
CC(=O)Nc1ccc(NC(=O)c2cnn(-c3ccccc3)c2C2CCN(C(=O)OC(C)(C)C)CC2)cc1	x	-5.1%	x	x	x	x
Cc1ccc(SCCC(=O)Nc2c(C)n(C)n(-c3ccccc3)c2=O)cc1	-9.8%	5.0%	u	8.0%	0.8%	i
Cc1nccn1CCCN1C(=O)CNC1=S	u	-3.1%	4.47µM*	-4.4%	-2.6%	i
Cc1nccn1C[C@@H]1CCc2c(c3ccccc3n2C)C1=O	1.6%	-2.9%	-10.1%	-3.0%	-14.1%[21.7 µM]	x
O=C(CSc1nc2c([nH]c3ccccc32)c(=O)n1-c1cccc(Cl)c1)NCC1CCCO1 (stereo unspecified)	x	5.6%	x	x	x	x
O=C(O)c1cc(N=Nc2ccc(-c3ccc(N=Nc4ccc(O)c(C(=O)O)c4)cc3)cc2)ccc1O	x	x	x	x	-1.6%	x
CCOc1ccc(CN(CCC#N)C(=S)NC(=O)c2ccccc2)cc1	-3.7%	-26.5%	0.5%	u	7.1%	x
S=c1[nH]nc(COc2ccc(Cl)cc2)n1Cc1ccccc1	9.6%	u	0.4%	2.4%	7.5%	x
Clc1nc2sccn2c1/C=N/n1cnc2ccccc21	3.4%	-2.1%	u	8.9%	-0.2%	i
O=P(N1CCCCC1)(N1CCCCC1)C(Cl)(Cl)Cl	13.5%[3.69 µM]	x	u	-9.8%	8.4%	i
CCCC1Cc2c(sc(N)c2C#N)CO1 (stereo unspecified)	8.1%	6.9%	0.2%	0.5%	-2.6%	x
CCN(CC)S(=O)(=O)c1ccc(S(=O)(=O)N2CCCC2C(=O)O)cc1 (stereo unspecified)	-2.5%	0.9%	22.4µM*	-0.1%	9.7%	i
Cc1ncc(C23CC4CC(CC(C4)C2)C3)[nH]1	-11.5%	-5.2%	12.6µM*	-1.7%	-3.7%	i
NOCC(=O)O	-11.4%[18.4 µM]	-2.1%	u	x	-3.8%	i
CN(C)CCCN(C(=O)c1ccc(S(=O)(=O)N2CCCCCC2)cc1)c1nc2ccc(F)cc2s1	-10.6%	0.6%	u	-6.0%	x	i
O=C(O)CCC(=O)Nc1ccccc1C(=O)NCCc1ccccc1	-15.2%	-3.5%	3.98µM*	-4.5%	-1.3%	i
COc1ccc(/C=N\NC(=O)c2cc(O)c(O)c(O)c2)cc1CN1CCN(c2ccc(F)cc2)CC1	17.4%	-15.5%	12.6µM*	-4.1%	u	+
CCN(CC)c1ccc(/C=N/Nc2nc3ccccc3[nH]2)c(O)c1	-12.1%	5.5%	10µM*	-1.2%	u	+
CCOC(=O)C1=C(CNCc2ccc(C)cc2)NC(=O)NC1c1cc(C)ccc1C (stereo unspecified)	19.4%	9.3%	u	0.9%	-2.2%	i
O=C(O)c1cccc2c1C(=O)c1cc([N+](=O)[O-])cc([N+](=O)[O-])c1-2	-8.8%	-8.9%	x	x	x	x
C/C(=N\NC(=O)c1cc(-c2cccnc2)nc2ccccc12)c1ccc(O)cc1O	7.2%	-9.1%	u	0.9%	-12.7%	i
COc1ccc(C(NC(C)=O)c2cc(Cl)c3cccnc3c2O)cc1 (stereo unspecified)	15.6%	-2.3%	10µM*	9.1%	12.1%	i
COc1cc2nc(CN3C(=O)c4ccccc4C3=O)oc(=O)c2cc1OC	19.6%	4.8%	22.4µM*	0.4%	-0.9%	i
